From PubChem
Compounds with a hit are over-represented: about 12% of the library has one in this group of screens.
Insulin prom inh: inhibitors of insulin promoter-driven GFP, primary screen, imaging, TRM-6 cells (human fetal islet line), eGFP reporter, cell count; 130,000 tested, 0.9% active; inhibition, % at 2 µM; reporter expression induced with tamoxifen;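 active = inhibition above the mean plus 3 SD, with well images judged a real hit on visual review, cut at about 60% in these data, passing the limit was not always enough; inconclusive = inhibition over the cutoff but images rejected on review; inactive = inhibition not above the cutoff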
Cl transport mod: KCC2 cotransporter modulators, thallium flux, primary screen, cell-based, HEK293 KCC2, FluoZin-2 fluorescence, MLSMR | KCC2 cells, thallium flux FluoZin-2 fluorescence | B-score of Tl+ flux slope (higher = more flux/activation; lower = inhibition) at 10 µM | 190,000 tested, 2.2% active;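 active = thallium flux slope and its plate-corrected score both differing from the plate sample mean at a set confidence after two filtering rounds, in either direction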;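 also: slope of fluorescence scaled to starting intensity during 10 to 20 s after thallium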
Ins promoter up: insulin promoter activators in MIN6 cells, imaging, high-content screening, mouse beta cells; MIN6 insulin promoter-GFP reporter; active compounds read high; z-score at 5 µM; 190,000 tested, 0.3% active;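 active = z-score above 3 at 5 µM with at least 500 cells counted in the well; inconclusive = wells under 500 cells, flagged as cytotoxic or low count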
L major viab: Leishmania major promastigote growth inhibition, primary screen; AID 1063, 2008; 200,000 tested, 9% active; Leishmania major promastigotes, resazurin fluorescence viability; inhibition, % at 10 µM; in the data active = inhibition above about 50%;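 also: promastigotes grown with compound for 44 hours at 28 °C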
WT yeast gro inh: growth inhibition of WT strain, primary screen, mitochondrial fusion inhibitor project, WT and mutant strains, chemical genetic; mitochondrial fusion phenotypic screen; inhibition, % at 10 µM; 190,000 tested, 2.1% active; AID 1362, 2008; in the data active = inhibition above about 58%; tested in S. cerevisiae
ROMK primary: ROMK potassium channel modulators, primary screen, cell-based, thallium flux, MLSMR library; ATP-sensitive inward rectifier potassium channel 1 (Homo sapiens), P48048; Tet-inducible ROMK, thallium flux fluorescence; actives lie on both sides; B-score at 10 µM; 130,000 tested, 2% active;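 active = signal ratio slope over the read window, or its plate-corrected B-score, at least 3 SD from the plate mean, either direction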;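 also: B-score of the F/F0 ratio slope over 7 to 12 s after thallium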
Target sequence (P48048 whole entry, looked up): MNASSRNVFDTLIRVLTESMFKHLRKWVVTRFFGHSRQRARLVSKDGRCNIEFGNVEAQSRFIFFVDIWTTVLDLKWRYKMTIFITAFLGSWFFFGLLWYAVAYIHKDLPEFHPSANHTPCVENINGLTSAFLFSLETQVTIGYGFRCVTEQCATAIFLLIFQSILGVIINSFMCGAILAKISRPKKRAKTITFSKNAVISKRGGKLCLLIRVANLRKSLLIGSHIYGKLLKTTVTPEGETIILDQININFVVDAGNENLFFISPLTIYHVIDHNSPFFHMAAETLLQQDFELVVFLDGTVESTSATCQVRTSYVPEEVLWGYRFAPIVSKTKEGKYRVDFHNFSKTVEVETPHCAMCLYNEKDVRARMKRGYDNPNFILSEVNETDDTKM
KCC2 sec1: KCC2 modulators in sodium-free buffer, confirmation, cell-based, HEK293 KCC2, thallium flux, secondary assay; shares compounds with Cl transport mod; FluoZin2 fluorescence; active compounds read high; normalised thallium flux (F/F0 slope) at 10 µM; 3,700 tested, 15% active;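 active = thallium flux slope above the same plate's solvent-only control mean plus 3 SD; inconclusive = the two replicate wells disagree; inactive = no significant difference from solvent-only control wells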
KCC2 bumet counter: thallium flux persisting under bumetanide in KCC2 cells, confirmation, counter-screen for KCC2 modulator project, cell-based, HEK293 KCC2, FluoZin2, secondary assay 3; shares compounds with Cl transport mod; HEK293-KCC2 + bumetanide/ouabain; active compounds read high; normalized thallium flux at 10 µM; 3,700 tested, 49% active; AID 1714, 2009;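 active = thallium entry rate above the same plate's blocked-transporter control wells by more than 3 SD; inconclusive = the two repeat wells disagree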;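 also: raw slope of fluorescence over initial fluorescence between 10 and 20 s after thallium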
KCC2 secondary2: KCC2 modulators without ouabain present, confirmation, cell-based, HEK293 KCC2, thallium flux, FluoZin2, secondary assay 2 | shares compounds with Cl transport mod | thallium flux FluoZin2 fluorescence; actives lie on both sides; F/F0 rise rate, 10–20 s post-thallium | normalized thallium flux at 10 µM | 3,700 tested, 23% active | AID 1715, 2009;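 active = thallium flux slope more than 3 SD above or below the plate's solvent-only control mean, mostly below; inconclusive = the two repeat wells disagreed; inactive = no significant shift from solvent-only controls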;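 also: raw slope with 0.1% DMSO as baseline and bumetanide as block control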
HEK293 Tl flux: thallium flux modulation in parental HEK cells, confirmation, counter-screen for KCC2 modulator project, cell-based, counterscreen 1; shares compounds with Cl transport mod; HEK293 parental cells, thallium flux FluoZin2, ouabain; baseline-ratio fluorescence slope, 10–20 s after thallium; thallium flux rate (normalised fluorescence) at 10 µM; 3,700 tested, 46% active; AID 1716, 2009;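 active = thallium flux rate significantly above the same plate's solvent-only control wells, beyond their mean plus 3 SD; inconclusive = the two replicate wells gave conflicting results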
KCC2 retest ouab: KCC2 inhibitors and activators, ouabain retest, confirmation, HEK-KCC2 cells; 3,700 tested, 48% active; shares compounds with Cl transport mod; HEK293-KCC2, thallium flux FluoZin2 fluorescence; bidirectional: low = inhibitor, high = activator; raw Tl+ flux slope (below DMSO = inhibition, above = activation) at 10 µM;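 active = thallium flux slope beyond 3 SD from same-plate DMSO control mean in most replicates, usually higher, sometimes lower; inconclusive = repeat tests gave conflicting results; inactive = no significant difference from controls in most replicates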;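 also: slope of initial-normalized fluorescence between seconds 10 and 20 after thallium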
HEK293 Tl flux2: native HEK Tl+ uptake effects, second counter-screen – HEK cells, counterscreen 2, counter-screen for KCC2 modulator project, confirmation. shares compounds with Cl transport mod. HEK293 parental, thallium flux FluoZin-2 fluorescence slope. thallium flux slope at 10 µM. 3,700 tested, 33% active. AID 1718, 2009;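 active = thallium flux slope above the same plate's solvent-control mean plus 3 SD in both duplicate wells; inconclusive = duplicate wells that disagreed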;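 also: run without ouabain in cells lacking the KCC2 cotransporter; slope of fluorescence scaled to its starting value between 10 and 20 s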
The depositor's hits bear a star; ? = inconclusive; / = not tested or not shown.

SMILES	Insulin prom inh	Cl transport mod	Ins promoter up	L major viab	WT yeast gro inh	ROMK primary	KCC2 sec1	KCC2 bumet counter	KCC2 secondary2	HEK293 Tl flux	KCC2 retest ouab	HEK293 Tl flux2
Cc1ccc(C(=O)NC(=S)N2CCN(C(=O)OC(C)(C)C)CC2)cc1Br	/	19*	0.62	-9	2	/	?	0.088*	0.074*	0.062*	0.087*	0.057*
CC(=O)NNC(=S)NC(=O)C(c1ccccc1)c1ccccc1	/	-1.4	-1.1	-1	-8	-1.6	/	/	/	/	/	/
Cc1ccsc1C(=O)OCc1nc2ccccc2c(=O)[nH]1	23	/	0.58	0	-3	0.051	0.0099	0.0071	0.035	0.0079	0.02	?
Cc1nnc(SCC(=O)c2cc(C)n(-c3ccc4c(c3)OCO4)c2C)s1	/	-3.3*	-4.2	61*	-15	/	?	0.0031*	0.032	?	0.022	0.0094
CCNc1nc(NCC)nc(Oc2ccc(N)cc2)n1	7	/	0.34	0	-5	/	0.0067	0.0046	0.031	0.0074	0.018	0.0096
O=C(Nc1nnc(-c2cccnc2)o1)c1cccc(Cl)c1	/	14*	0.31	55*	44	0.0073	?	0.027*	0.034	?	0.034*	0.013
COc1ccc(NS(=O)(=O)c2cc(NC(=O)C3CCCO3)ccc2N2CCCC2)cc1 (stereo not given)	/	-0.37	-0.62	2	-4	0.46	/	/	/	/	/	/
CCn1cc(CN2CCN(Cc3ccc(OC)c(C)c3C)C(CCO)C2)c(C)n1 (stereo not given)	/	0.11	/	7	-9	-0.24	/	/	/	/	/	/
CCc1nnc(NC(=O)c2sc3nc4cc(C)ccc4cc3c2N)s1	/	/	2.4	45	0	-0.3	/	/	/	/	/	/
CC1Cc2nc(SCC(=O)Nc3ccc4c(c3)OCO4)n(CCc3ccccc3)c(=O)c2S1 (stereo not given)	14	-4*	/	11	12	/	0.0061	0.0056	0.034	?	0.017*	0.011
COc1cc(CNCCc2ccccc2)ccc1OCC(N)=O	13	1.6	/	-2	2	0.55	/	/	/	/	/	/
CN(C)S(=O)(=O)c1cc(NC(=O)CSc2ncc(C(F)(F)F)cc2Cl)ccc1Cl	-43	50*	0.67	14	12	-0.57	0.0078	0.0047	?	0.0075	0.019	0.011
O=C(/C=C/c1ccc(Br)cc1)NC(=S)NNC(=O)c1ccco1	22	3.9*	/	3	5	-2.6	0.01	0.01*	0.034	?	0.022	0.011
C=CCNC(=O)c1cc(C(=O)C(C)c2ncc(C(F)(F)F)cc2Cl)c[nH]1 (stereo not given)	60	/	-0.28	1	-7	0.95	/	/	/	/	/	/
O=C(NC(=S)Nc1ccc2c(c1)OCCO2)c1ccccc1F	/	25*	0.61	-9	22	-0.49	0.0074	0.039*	0.042*	0.021*	0.038*	0.026*
